Experimental data from PubChem BioAssay (NCI).
This is part of a sample that, as a whole, favours compounds with a hit. Of some 79,000 tested, about 15% had one in any assay. The source made the active and inactive calls. Rule as the data show it: active = growth inhibition above about 70%; inactive = the rest.

What was measured:
[1] = NCI Yeast Anticancer Drug Screen. Data for the rad52 strain (AID 147);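 also: 0% = growth of vehicle-treated control cultures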; details: S. cerevisiae rad52 mutant growth inhibition, active compounds read high
Outline: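 Screen used a yeast mutant impaired in DNA repair. After compound exposure, growth was measured. Values reflect inhibition compared with vehicle-treated cells.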

[2] = NCI Yeast Anticancer Drug Screen. Data for the wt1 strain (AID 149);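 also: 0% = growth of vehicle-treated wt1 cultures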; details: S. cerevisiae wt1 strain (SPY 50644) growth inhibition, active compounds read high
Outline: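 wt1 strain grown with compound or vehicle; inhibition taken from the growth difference.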

[3] = NCI Yeast Anticancer Drug Screen. Data for the rad50EPP+ strain (AID 151);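 also: 0% = growth of vehicle-treated control cultures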; details: S. cerevisiae rad50 mutant strain, active compounds read high
Outline: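 Exposing the rad50EPP+ strain to each compound, growth was compared with vehicle-only cultures to give inhibition.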

[4] = NCI Yeast Anticancer Drug Screen. Data for the mgt1 strain (AID 153); details: S. cerevisiae mgt1 mutant growth inhibition, active compounds read high
Outline: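 Genetically defined yeast (mgt1) treated with compound; inhibition of growth expressed against vehicle-treated controls.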

[5] = NCI Yeast Anticancer Drug Screen. Data for the rad50 strain (AID 155);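 also: 0% = growth of vehicle-only cultures of the same strain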; details: S. cerevisiae rad50 strain growth inhibition, active compounds read high
Outline: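 DNA repair mutant yeast, compound exposure, growth read-out; inhibition is taken relative to vehicle.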

[6] = NCI Yeast Anticancer Drug Screen. Data for the mec2-1 strain (AID 157); details: S. cerevisiae mec2-1 strain, active compounds read high
Outline: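 Readout is yeast growth inhibition, normalised to vehicle-treated controls, in the mec2-1 strain exposed to compound.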

[7] = NCI Yeast Anticancer Drug Screen. Data for the rad14 strain (AID 159);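 also: 0% = growth of vehicle-treated control cultures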; details: S. cerevisiae rad14 strain growth inhibition, active compounds read high
Outline: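 DNA repair-defective yeast, compound-exposed; % growth inhibition derived by comparison with vehicle-treated controls.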

[8] = NCI Yeast Anticancer Drug Screen. Data for the sgs1 mgt1 strain (AID 161);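 also: 0% = growth of cultures given vehicle only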; details: S. cerevisiae sgs1 mgt1 strain, active compounds read high
Outline: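 This yeast growth screen uses a strain with defined DNA-repair lesions; compound-treated growth is compared with vehicle-treated growth.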

[9] = NCI Yeast Anticancer Drug Screen. Data for the CLN2oe strain (AID 163);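 also: 0% = growth of vehicle-only control cultures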; details: S. cerevisiae CLN2oe strain, active compounds read high
Outline: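 Values reflect how much compound exposure reduced yeast growth, referenced to vehicle-exposed cells. Assay organism is a strain with a defined genetic change affecting cell-cycle control.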

[10] = NCI Yeast Anticancer Drug Screen. Data for the cln2 rad14 strain (AID 165);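 also: 0% = growth equal to vehicle treated cultures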; details: S. cerevisiae cln2 rad14 strain, active compounds read high
Outline: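 Relative to vehicle controls, growth inhibition of compound-treated cln2 rad14 yeast was recorded.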

[11] = NCI Yeast Anticancer Drug Screen. Data for the bub3 strain (AID 167); details: S. cerevisiae bub3 mutant strain, active compounds read high
Outline: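 In this screen, a yeast mutant lacking normal mitotic checkpoint function is challenged with compound. Relative growth versus vehicle gives the inhibition value.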

[12] = NCI Yeast Anticancer Drug Screen. Data for the wt2 strain (AID 169);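 also: 0% = growth of vehicle-treated yeast cultures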; details: S. cerevisiae wt2 strain growth inhibition, active compounds read high
Outline: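 Values express reduction in yeast growth under compound treatment, referenced to vehicle-treated cells.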

[13] = NCI Yeast Anticancer Drug Screen. Data for the mlh1 strain (AID 171);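 also: 0% = growth of vehicle-treated control cultures of the same strain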; details: S. cerevisiae mlh1 strain growth inhibition, active compounds read high
Outline: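 Steps: expose the defined-mutant yeast strain to compound; expose a parallel culture to vehicle; measure growth; express compound effect as inhibition relative to the vehicle culture.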

[14] = NCI Yeast Anticancer Drug Screen. Data for the sgs1 strain (AID 173);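 also: 0% = growth of vehicle-only control cultures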; details: S. cerevisiae sgs1 mutant, active compounds read high
Outline: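 Treat defined-mutant yeast with compound; measure growth; calculate inhibition relative to vehicle-treated cells.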

[15] = NCI Yeast Anticancer Drug Screen. Data for the mlh1 rad18 strain (AID 175); details: S. cerevisiae mlh1 rad18 strain growth inhibition, active compounds read high
Outline: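 Test agents were incubated with a yeast strain of defined genotype (DNA damage repair defect). Inhibition of growth was derived by comparison with vehicle-exposed cultures.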

[16] = NCI Yeast Anticancer Drug Screen. Data for the rad18 strain (AID 177); details: S. cerevisiae rad18 mutant growth inhibition, active compounds read high
Outline: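 A genetically defined yeast mutant impaired in DNA damage repair was treated with test compounds, then its growth was measured against cultures receiving vehicle alone.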

[17] = at 5.0 µM (retest, dose inferred, filed as 0.5)
[18] = at 50.0 µM (retest, dose inferred, filed as 5.0)

Measured: growth inhibition

COc1ccc(/C(C)=N/OC(=O)c2c(-c3ccccc3Cl)noc2C)cc1CN1CCOCC1
active: [1]; at 100.0 µM 75% | [4]; at 100.0 µM 87% | [5]; [18] 88% | [5]; at 100.0 µM 70% | [6]; [18] 98% | [7]; at 100.0 µM 91% | [8]; [18] 98% | [8]; at 50.0 µM 74.4% | [10]; [18] 97% | [11]; [18] 97% | [13]; at 100.0 µM 85% | [14]; at 100.0 µM 78% | [15]; [18] 85% | [16]; at 100.0 µM 74%
inactive: [1]; at 1.2 µM 21% | [1]; at 3.7 µM 23% | [1]; at 11.0 µM 19% | [1]; at 33.0 µM 34% | [2]; at 1.2 µM -7% | [2]; at 3.7 µM -10% | [2]; at 11.0 µM -14% | [2]; at 33.0 µM -7% | [2]; at 100.0 µM 39% | [3]; at 1.2 µM -36% | [3]; at 3.7 µM -39% | [3]; at 11.0 µM -41% | [3]; at 33.0 µM -32% | [3]; at 100.0 µM -27% | [4]; at 1.2 µM -3% | [4]; at 3.7 µM -5% | [4]; at 11.0 µM 0% | [4]; at 33.0 µM 36% | [5]; at 1.2 µM -39% | [5]; at 3.7 µM -28% | [5]; [17] 63% | [5]; at 11.0 µM -20% | [5]; at 33.0 µM 21% | [5]; at 50.0 µM 64.7% | [6]; at 1.2 µM -25% | [6]; at 3.7 µM 2% | [6]; [17] 68% | [6]; at 11.0 µM -12% | [6]; at 33.0 µM 7% | [6]; at 50.0 µM 14.3% | [6]; at 100.0 µM 50% | [7]; at 1.2 µM -8% | [7]; at 3.7 µM -17% | [7]; at 11.0 µM -20% | [7]; at 33.0 µM 45% | [8]; [17] -16% | [9]; at 1.2 µM -12% | [9]; at 3.7 µM -7% | [9]; at 11.0 µM 8% | [9]; at 33.0 µM 17% | [9]; at 100.0 µM 60% | [10]; [17] 46% | [10]; at 50.0 µM 45.8% | [11]; at 1.2 µM -6% | [11]; at 3.7 µM -7% | [11]; [17] 17% | [11]; at 11.0 µM -18% | [11]; at 33.0 µM 5% | [11]; at 50.0 µM 58.8% | [11]; at 100.0 µM 50% | [12]; at 1.2 µM -18% | [12]; at 3.7 µM -27% | [12]; at 11.0 µM -21% | [12]; at 33.0 µM -7% | [12]; at 100.0 µM 65% | [13]; at 1.2 µM -22% | [13]; at 3.7 µM -16% | [13]; at 11.0 µM -27% | [13]; at 33.0 µM 14% | [14]; at 1.2 µM -30% | [14]; at 3.7 µM -29% | [14]; at 11.0 µM -19% | [14]; at 33.0 µM 30% | [15]; [17] 53% | [15]; at 50.0 µM 57.4% | [16]; at 1.2 µM -16% | [16]; at 3.7 µM -14% | [16]; at 11.0 µM -2% | [16]; at 33.0 µM 21%
